{
  "source": "the supplement of paper PMC11732987",
  "about": "“Enantioselective OTUD7B fragment discovery through chemoproteomics screening and high-throughput optimisation” (Communications Chemistry, 2025)",
  "assay_in_all_cases": "log2 ratio of Biotin-Ahx-Ub-VS probe labelling (fragment/DMSO); higher = less target engagement (more negative = stronger competition), active = hit call of the paper (q ≤ 0.05, log2 ratio ≤ -1)",
  "conditions_in_all_cases": "compound concentration: 200 uM; treatment time: 3 h",
  "key": {"USP19": {"target": "T1, USP19 (UniProt O94966)", "T1 sequence (whole entry)": "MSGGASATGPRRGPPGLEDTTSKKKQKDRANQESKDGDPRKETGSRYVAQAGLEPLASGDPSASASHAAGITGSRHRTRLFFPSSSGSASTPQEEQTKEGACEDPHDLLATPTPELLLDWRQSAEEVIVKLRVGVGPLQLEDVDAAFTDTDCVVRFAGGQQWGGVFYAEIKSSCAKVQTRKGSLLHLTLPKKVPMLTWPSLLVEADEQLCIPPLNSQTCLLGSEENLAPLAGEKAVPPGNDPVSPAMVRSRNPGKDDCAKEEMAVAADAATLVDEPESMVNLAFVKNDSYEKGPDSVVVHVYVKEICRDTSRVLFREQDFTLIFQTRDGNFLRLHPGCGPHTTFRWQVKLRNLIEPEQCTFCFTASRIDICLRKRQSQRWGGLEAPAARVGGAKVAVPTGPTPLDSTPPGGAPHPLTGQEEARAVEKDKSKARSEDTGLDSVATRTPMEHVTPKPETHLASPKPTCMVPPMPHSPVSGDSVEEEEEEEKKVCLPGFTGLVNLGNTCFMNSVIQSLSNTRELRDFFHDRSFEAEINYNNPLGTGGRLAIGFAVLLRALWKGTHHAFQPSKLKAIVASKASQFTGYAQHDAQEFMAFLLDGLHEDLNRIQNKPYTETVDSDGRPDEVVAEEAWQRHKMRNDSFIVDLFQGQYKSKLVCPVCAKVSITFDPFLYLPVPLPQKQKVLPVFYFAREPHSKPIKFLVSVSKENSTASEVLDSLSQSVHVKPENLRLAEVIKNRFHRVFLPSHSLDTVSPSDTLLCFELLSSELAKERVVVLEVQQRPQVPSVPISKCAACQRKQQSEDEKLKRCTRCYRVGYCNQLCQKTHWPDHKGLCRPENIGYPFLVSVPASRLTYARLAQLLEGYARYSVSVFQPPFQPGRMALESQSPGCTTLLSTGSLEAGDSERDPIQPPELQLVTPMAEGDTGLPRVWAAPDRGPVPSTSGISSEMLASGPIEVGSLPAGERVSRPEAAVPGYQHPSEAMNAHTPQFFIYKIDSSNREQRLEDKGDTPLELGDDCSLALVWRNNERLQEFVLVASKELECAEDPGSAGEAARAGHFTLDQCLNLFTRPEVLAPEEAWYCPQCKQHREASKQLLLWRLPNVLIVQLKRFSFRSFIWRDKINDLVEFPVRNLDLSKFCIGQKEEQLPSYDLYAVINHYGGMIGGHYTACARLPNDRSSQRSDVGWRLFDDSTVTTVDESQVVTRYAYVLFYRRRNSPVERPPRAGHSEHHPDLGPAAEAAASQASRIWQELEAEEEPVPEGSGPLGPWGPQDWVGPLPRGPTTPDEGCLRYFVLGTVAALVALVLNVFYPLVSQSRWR", "procedure,_shortened": "(§1)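 Each value is an average log2 ratio of fragment to vehicle, tested by unpaired t-test. The underlying Spectronaut label-free quantities were global-median-normalised, and only proteins with ≥2 unique peptides were included. Triplicate HEK293T lysate samples (495 µg) were exposed to fragment at 200 µM or vehicle for 3 h, then to Biotin-Ahx-Ub-VS at 0.5 µM final for 1 h, before NeutrAvidin enrichment of labelled DUBs, LysC and trypsin digestion, and diaPASEF LC-MS/MS.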"}, "USP22": {"target": "T2, USP22 (UniProt Q9UPT9)", "T2 sequence (whole entry)": "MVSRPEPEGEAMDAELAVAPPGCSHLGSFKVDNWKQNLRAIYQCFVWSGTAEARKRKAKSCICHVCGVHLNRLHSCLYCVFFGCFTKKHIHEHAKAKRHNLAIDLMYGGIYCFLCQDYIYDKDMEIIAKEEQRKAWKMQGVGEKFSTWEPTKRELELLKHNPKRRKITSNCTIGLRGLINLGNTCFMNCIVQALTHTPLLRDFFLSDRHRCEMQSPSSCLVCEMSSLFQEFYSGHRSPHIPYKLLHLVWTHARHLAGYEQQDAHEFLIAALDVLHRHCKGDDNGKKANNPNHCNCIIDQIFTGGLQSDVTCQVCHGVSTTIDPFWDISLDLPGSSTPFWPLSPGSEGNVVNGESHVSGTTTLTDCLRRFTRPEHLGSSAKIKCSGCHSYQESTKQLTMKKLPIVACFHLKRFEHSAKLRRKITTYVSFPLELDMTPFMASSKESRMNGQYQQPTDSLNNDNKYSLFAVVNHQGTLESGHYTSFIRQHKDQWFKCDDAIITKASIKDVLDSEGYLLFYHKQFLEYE", "procedure,_shortened": "as §1"}, "USP24": {"target": "USP24 (UniProt Q9UPU5)", "sequence (Q9UPU5 whole entry)": "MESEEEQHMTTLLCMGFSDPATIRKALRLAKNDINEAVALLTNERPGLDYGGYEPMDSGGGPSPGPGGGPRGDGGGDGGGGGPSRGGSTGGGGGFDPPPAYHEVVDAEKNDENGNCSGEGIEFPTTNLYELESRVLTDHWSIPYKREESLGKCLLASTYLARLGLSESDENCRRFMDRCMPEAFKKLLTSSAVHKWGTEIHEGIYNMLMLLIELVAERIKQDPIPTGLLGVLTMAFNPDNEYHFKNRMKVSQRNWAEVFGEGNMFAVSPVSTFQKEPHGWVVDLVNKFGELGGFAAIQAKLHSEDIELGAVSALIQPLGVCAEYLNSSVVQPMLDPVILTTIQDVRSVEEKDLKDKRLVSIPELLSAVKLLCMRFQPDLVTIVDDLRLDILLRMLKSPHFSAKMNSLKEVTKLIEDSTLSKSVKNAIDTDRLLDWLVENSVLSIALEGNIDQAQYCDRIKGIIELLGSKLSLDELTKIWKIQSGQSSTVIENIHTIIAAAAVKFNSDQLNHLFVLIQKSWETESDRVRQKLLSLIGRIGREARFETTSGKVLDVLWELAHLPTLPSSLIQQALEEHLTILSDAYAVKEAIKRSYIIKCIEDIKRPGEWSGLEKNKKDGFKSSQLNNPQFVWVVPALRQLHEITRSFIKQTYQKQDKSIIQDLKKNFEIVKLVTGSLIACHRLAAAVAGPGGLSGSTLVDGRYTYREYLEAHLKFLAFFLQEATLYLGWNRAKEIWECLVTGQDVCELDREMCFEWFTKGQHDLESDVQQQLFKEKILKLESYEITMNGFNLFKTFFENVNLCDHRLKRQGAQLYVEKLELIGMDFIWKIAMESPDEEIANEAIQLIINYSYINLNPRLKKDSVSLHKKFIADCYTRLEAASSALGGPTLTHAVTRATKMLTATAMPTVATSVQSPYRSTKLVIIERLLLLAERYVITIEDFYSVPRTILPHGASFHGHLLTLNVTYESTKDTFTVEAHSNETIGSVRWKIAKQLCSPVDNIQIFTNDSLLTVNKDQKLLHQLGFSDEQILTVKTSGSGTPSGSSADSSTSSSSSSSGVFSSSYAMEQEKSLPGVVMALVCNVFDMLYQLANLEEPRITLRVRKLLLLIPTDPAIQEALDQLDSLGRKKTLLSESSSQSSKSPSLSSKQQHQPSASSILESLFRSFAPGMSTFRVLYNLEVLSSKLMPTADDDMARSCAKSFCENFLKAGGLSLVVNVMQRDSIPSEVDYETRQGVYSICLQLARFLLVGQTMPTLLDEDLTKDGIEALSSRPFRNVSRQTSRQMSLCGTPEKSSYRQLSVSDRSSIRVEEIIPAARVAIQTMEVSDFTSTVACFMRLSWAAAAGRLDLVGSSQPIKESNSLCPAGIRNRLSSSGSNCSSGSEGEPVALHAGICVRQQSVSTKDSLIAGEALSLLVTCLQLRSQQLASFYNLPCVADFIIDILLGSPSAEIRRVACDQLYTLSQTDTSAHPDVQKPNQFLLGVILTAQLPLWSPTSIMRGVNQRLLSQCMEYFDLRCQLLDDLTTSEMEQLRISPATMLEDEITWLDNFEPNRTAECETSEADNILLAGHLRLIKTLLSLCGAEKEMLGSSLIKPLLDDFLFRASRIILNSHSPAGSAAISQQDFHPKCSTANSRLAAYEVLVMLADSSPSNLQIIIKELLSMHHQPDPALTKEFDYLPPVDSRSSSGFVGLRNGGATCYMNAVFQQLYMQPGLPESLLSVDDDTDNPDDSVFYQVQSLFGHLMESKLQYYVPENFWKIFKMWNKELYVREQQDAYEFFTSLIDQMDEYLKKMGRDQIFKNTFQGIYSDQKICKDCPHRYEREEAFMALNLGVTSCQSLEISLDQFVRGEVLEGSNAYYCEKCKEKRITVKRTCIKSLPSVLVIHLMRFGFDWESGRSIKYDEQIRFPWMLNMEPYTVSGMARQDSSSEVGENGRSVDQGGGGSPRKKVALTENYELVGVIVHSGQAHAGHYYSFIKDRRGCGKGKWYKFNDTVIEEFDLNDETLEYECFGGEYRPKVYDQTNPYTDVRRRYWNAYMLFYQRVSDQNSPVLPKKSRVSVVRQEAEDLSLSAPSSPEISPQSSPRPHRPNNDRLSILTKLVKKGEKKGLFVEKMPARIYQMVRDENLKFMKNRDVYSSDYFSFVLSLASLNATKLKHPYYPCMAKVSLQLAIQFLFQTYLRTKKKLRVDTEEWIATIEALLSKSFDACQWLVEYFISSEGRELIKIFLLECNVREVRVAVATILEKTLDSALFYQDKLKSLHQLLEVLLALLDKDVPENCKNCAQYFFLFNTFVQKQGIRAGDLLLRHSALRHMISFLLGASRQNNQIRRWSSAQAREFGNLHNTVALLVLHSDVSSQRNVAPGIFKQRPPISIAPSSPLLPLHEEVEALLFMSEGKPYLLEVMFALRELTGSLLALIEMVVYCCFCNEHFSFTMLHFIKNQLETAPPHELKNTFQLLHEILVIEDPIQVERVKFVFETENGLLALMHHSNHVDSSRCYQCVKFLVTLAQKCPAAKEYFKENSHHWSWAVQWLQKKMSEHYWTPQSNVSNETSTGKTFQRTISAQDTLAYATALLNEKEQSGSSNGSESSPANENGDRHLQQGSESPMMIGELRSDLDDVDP", "procedure,_shortened": "as §1"}, "USP25": {"target": "T3, USP25 (UniProt Q9UHP3)", "T3 sequence (whole entry)": "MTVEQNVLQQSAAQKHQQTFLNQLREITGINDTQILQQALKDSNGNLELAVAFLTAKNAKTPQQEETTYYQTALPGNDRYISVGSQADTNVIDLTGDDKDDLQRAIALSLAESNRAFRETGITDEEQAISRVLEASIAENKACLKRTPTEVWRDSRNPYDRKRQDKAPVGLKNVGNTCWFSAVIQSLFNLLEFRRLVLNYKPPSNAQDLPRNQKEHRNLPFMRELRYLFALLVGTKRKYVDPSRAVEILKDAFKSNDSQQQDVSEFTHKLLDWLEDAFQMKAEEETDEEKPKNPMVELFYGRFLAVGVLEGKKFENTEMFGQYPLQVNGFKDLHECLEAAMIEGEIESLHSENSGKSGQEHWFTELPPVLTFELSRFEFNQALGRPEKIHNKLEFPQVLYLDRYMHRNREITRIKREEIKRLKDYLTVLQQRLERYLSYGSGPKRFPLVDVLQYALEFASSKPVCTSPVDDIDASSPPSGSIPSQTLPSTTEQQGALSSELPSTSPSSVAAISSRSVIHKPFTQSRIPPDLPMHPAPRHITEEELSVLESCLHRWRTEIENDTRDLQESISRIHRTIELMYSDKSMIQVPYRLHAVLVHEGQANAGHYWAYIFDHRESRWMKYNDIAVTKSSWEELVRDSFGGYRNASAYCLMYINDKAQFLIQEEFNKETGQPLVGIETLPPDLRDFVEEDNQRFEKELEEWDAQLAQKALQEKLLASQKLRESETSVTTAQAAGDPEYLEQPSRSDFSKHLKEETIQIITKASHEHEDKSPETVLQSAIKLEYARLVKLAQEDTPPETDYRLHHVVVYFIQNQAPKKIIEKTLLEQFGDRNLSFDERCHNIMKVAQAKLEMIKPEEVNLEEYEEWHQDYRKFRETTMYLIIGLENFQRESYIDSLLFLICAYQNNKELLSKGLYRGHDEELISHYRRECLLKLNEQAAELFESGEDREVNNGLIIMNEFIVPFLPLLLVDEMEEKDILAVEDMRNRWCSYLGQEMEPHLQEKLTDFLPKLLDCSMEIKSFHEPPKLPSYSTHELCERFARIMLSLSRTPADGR", "procedure,_shortened": "as §1"}, "USP28": {"target": "T4, USP28 (UniProt Q96RU2)", "T4 sequence (whole entry)": "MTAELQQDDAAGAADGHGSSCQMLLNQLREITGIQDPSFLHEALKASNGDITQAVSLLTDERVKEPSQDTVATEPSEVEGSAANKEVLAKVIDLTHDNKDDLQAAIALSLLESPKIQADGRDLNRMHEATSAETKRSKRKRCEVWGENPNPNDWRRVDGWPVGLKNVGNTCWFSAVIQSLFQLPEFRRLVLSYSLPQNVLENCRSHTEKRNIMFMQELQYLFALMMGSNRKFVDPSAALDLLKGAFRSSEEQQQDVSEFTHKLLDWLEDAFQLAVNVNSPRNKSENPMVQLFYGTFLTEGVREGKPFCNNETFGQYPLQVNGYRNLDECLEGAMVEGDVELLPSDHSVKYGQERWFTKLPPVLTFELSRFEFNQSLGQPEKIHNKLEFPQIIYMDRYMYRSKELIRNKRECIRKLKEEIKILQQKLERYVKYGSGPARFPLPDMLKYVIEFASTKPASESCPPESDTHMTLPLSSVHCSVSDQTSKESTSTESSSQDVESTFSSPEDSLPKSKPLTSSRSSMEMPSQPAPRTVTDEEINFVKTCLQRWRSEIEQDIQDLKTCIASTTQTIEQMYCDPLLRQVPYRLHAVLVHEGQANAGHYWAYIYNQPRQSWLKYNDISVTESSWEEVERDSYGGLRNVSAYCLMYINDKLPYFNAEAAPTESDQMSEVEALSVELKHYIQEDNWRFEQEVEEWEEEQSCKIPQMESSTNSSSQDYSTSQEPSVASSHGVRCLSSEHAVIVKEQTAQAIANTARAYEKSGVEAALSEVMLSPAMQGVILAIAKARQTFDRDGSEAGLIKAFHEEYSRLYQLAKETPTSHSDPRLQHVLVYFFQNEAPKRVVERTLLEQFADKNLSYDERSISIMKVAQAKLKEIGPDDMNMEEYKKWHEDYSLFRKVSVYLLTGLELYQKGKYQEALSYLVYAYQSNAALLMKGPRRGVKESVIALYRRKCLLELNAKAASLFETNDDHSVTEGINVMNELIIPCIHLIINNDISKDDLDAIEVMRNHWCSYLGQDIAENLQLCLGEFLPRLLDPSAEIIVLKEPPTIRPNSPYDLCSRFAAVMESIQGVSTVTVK", "procedure,_shortened": "as §1"}},
  "note": "A number with no mark means an inactive call.",
  "data": [
    {"smiles": "CN1C(=O)c2ccc(NC(=O)CCl)cc2C1=O", "values": [
      {"measurement": "log2 ratio of Biotin-Ahx-Ub-VS probe labelling", "setting": "USP19", "result": -0.358},
      {"measurement": "log2 ratio of Biotin-Ahx-Ub-VS probe labelling", "setting": "USP22", "result": 0.0519},
      {"measurement": "log2 ratio of Biotin-Ahx-Ub-VS probe labelling", "setting": "USP24", "result": -0.467},
      {"measurement": "log2 ratio of Biotin-Ahx-Ub-VS probe labelling", "setting": "USP25", "result": "-1.54 (active)"},
      {"measurement": "log2 ratio of Biotin-Ahx-Ub-VS probe labelling", "setting": "USP28", "result": "-1.5 (active)"}
    ]}
  ]
}
